Results reported in PubChem BioAssay.
Several values for one entry are separate records, joined by “and”; a condition that tells them apart may be missing. Identical values can stand only once. Records with an inconclusive call do not appear. Activity calls are given as the source filed them.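 The calls were made as follows, unless noted: active = normalized viability below 100% at a tested concentration; inactive = the rest.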

Assays:
[1] = viability loss in pontine glioma line – cell-based, SU-DIPG-XXV, MIPE5.0, CellTiter-Glo, qHTS, dose response (AID 1347065; cut-off not given, nearly all actives have AC50 up to about 26 µM;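 also: cells exposed to compound for 48 hours before ATP readout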); details: CellTiter-Glo ATP luminescence
[2] = SU-DIPG-VI glioma cell viability, MIPE4.0 library, CellTiter-Glo luminescence, qHTS (AID 1347066; cut-off not given, nearly all actives have AC50 up to about 30 µM;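 also: cells exposed to compound for 48 hours before readout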); details: CellTiter-Glo ATP luminescence
[3] = JHH-DIPG-1 glioma cell viability, MIPE5.0 library, CellTiter-Glo luminescence, qHTS (AID 1347067; cut-off not given, nearly all actives have AC50 up to about 26 µM;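 also: cells exposed to compound for 48 hours before readout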); details: JHH-DIPG-1 glioma viability, CellTiter-Glo ATP luminescence
[4] = SU-DIPG-XXV glioma cell viability, MIPE5.0 library, qHTS (AID 1347068; cut-off not given, nearly all actives have IC50 up to about 30 µM)
[5] = phospholipid biosynthesis inhibitors in animal cells, primary screen, cell-based, LOPAC library, screen 4 (AID 1347384; call rule not given here); details: phospholipid biosynthesis inhibition screen, at 10 µM
[6] = survival rescue of mitochondrial mutant cells in low glucose, primary screen, MELAS cybrids, Rieske KO mouse fibroblasts, CellTiter-Glo (AID 1508586;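 active = mean z-score across replicates of 1.96 or higher in either the MELAS or the Rieske mutant cell line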;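 also: z relative to plate mean and SD of compound and empty wells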)
[7] = molecular target: NAD(+) hydrolase SARM1 (Homo sapiens) (UniProt Q6SZW1); assay: SARM1 TIR NADase inhibitors, cell lysate, NAD-Glo luminescence (AID 1508614;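 active = compound whose remaining NAD level is above about 45 nM, limit read from the data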;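 also: higher remaining NAD means stronger inhibition of SARM1 NADase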); details: SAM-TIR HEK293T lysate NADase, at 1 µM, stronger effect = higher value
Chain of NAD(+) hydrolase SARM1 (Homo sapiens) (Q6SZW1 whole entry, looked up, the tested form may be a part): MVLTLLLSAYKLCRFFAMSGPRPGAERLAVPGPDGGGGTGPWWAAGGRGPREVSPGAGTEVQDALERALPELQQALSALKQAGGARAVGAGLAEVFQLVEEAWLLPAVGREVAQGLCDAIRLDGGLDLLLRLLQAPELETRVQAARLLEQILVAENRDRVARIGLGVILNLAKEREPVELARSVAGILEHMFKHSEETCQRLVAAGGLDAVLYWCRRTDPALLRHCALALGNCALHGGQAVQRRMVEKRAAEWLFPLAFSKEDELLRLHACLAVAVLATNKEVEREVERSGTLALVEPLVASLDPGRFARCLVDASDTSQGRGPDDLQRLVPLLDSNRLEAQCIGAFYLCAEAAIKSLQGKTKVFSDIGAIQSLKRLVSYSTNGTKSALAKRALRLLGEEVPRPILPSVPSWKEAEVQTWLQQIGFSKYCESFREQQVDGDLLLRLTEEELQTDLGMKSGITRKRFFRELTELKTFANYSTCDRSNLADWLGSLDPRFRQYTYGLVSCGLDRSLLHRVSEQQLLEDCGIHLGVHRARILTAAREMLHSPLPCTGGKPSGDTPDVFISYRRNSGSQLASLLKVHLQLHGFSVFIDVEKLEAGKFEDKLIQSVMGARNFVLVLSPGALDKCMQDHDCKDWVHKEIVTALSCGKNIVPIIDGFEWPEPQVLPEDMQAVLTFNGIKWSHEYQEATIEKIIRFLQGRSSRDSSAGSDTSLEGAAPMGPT

[8] = molecular target: Mitogen-activated protein kinase 7 (Homo sapiens) (UniProt Q13164); assay: ERK5 transactivation activators in reporter cells, primary screen, cell-based, HTS (AID 1508626;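 active = luciferase signal above three times the same-plate solvent-only control wells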;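 also: luciferase driven by Gal4-ERK5 fusion binding five Gal4 sites before minimal TATA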); details: HeLa Gal4-ERK5 transactivation, 18 h, at 5 µM, stronger effect = higher value
Chain of Mitogen-activated protein kinase 7 (Homo sapiens) (Q13164 whole entry, looked up, the tested form may be a part): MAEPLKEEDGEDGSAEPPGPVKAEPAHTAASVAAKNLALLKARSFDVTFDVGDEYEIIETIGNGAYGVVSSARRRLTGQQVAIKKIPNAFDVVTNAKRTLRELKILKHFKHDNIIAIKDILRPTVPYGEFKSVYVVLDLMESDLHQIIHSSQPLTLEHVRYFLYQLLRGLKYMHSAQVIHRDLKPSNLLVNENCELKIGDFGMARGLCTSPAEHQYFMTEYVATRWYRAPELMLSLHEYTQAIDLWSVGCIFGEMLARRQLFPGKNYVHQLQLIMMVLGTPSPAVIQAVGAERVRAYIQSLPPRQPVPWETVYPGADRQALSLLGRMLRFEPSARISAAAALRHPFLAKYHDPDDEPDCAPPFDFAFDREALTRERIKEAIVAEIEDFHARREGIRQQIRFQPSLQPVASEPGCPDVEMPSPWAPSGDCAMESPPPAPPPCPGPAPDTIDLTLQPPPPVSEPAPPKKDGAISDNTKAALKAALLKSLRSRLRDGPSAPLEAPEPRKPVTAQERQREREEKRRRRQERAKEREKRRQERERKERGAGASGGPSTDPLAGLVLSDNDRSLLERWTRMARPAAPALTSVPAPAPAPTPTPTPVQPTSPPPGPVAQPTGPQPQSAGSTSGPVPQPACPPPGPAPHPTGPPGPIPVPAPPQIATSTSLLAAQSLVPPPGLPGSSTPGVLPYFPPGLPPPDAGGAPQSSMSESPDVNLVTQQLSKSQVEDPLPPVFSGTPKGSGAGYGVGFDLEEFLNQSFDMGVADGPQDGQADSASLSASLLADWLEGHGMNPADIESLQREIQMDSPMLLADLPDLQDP

[9] = viability rescue of complex I mutant cybrids, primary screen, cell-based, galactose medium, ATP luminescence (AID 1645843;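 active = z-score of at least 1.8 in each of two replicates, scored against plate mean and spread of sample wells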;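 also: positive z means more ATP and so rescue of galactose-driven cybrid death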); details: complex I mutant cybrid cells, 72 h, stronger effect = higher value
[10] = modifiers of HSF1 nuclear foci, imaging, Selleck Cancer Library (AID 1347162; in the data active = plate-normalised HSF1 focus index below about 0.46); details: human cells, at 10 µM; SSMD: measured here: HSF1 foci SSMD mean; cell count: measured here: cell number; plate-normalised HSF1 focus index: stronger effect = lower value
[11] = ovarian cancer cell viability with rucaparib, profiling panel, oncology-focused library, rucaparib conditional (AID 1508598); details: patient-derived ovarian cancer cells, CellTiter-Glo viability, 144 h, stronger effect = lower value
[12] = MELAS cybrid survival, CellTiter-Glo 48 h, stronger effect = higher value
[13] = Rieske KO mouse fibroblast survival, CellTiter-Glo 72 h

Cc1cc(C(C)(C)C)c(O)c(C)c1CC1=NCCN1
0.698 and 0.504 and 0.891: z-score [6, 13]
inactive: outcome [1] | outcome [2] | outcome [3] | outcome [4] | outcome [5] | z-score [6, 12] -0.371 and 0.43 and 0.93 | remaining NAD [7] 10 nM | luciferase signal [8] 28 AU | z-score [9] 0.16 and -0.235 and 0.51

COc1ccccc1OCC(O)CN1CCN(CC(=O)Nc2c(C)cccc2C)CC1 (configuration not stated)
inactive: outcome [1] | outcome [2] | outcome [3] | outcome [4] | plate-normalised HSF1 focus index [10] 1.14 | outcome [5] | viability ([11]; at 0.000305 µM, OCI-C5x cells, with rucaparib 10 µM, 100% = cells with rucaparib alone) 108% | viability ([11]; at 0.000305 µM, OCI-C5x cells, without rucaparib) 113% | viability ([11]; at 0.000305 µM, OCI-P5x cells, with rucaparib 20 µM, 100% = cells with rucaparib alone) 102% | viability ([11]; at 0.000305 µM, OCI-P5x cells, without rucaparib) 108% | viability ([11]; at 0.00122 µM, OCI-C5x cells, with rucaparib 10 µM, 100% = cells with rucaparib alone) 114% | viability ([11]; at 0.00122 µM, OCI-C5x cells, without rucaparib) 124% | viability ([11]; at 0.00122 µM, OCI-P5x cells, without rucaparib) 106% | viability ([11]; at 0.00488 µM, OCI-C5x cells, with rucaparib 10 µM, 100% = cells with rucaparib alone) 115% | viability ([11]; at 0.00488 µM, OCI-C5x cells, without rucaparib) 113% | viability ([11]; at 0.00488 µM, OCI-P5x cells, without rucaparib) 109% | viability ([11]; at 0.0195 µM, OCI-C5x cells, with rucaparib 10 µM, 100% = cells with rucaparib alone) 106% | viability ([11]; at 0.0195 µM, OCI-C5x cells, without rucaparib) 107% | viability ([11]; at 0.0195 µM, OCI-P5x cells, without rucaparib) 108% | viability ([11]; at 0.0781 µM, OCI-C5x cells, with rucaparib 10 µM, 100% = cells with rucaparib alone) 108% | viability ([11]; at 0.0781 µM, OCI-C5x cells, without rucaparib) 114% | viability ([11]; at 0.0781 µM, OCI-P5x cells, with rucaparib 20 µM, 100% = cells with rucaparib alone) 101% | viability ([11]; at 0.0781 µM, OCI-P5x cells, without rucaparib) 106% | viability ([11]; at 0.313 µM, OCI-C5x cells, with rucaparib 10 µM, 100% = cells with rucaparib alone) 110% | viability ([11]; at 0.313 µM, OCI-C5x cells, without rucaparib) 118% | viability ([11]; at 0.313 µM, OCI-P5x cells, without rucaparib) 107% | viability ([11]; at 1.25 µM, OCI-C5x cells, with rucaparib 10 µM, 100% = cells with rucaparib alone) 102% | viability ([11]; at 1.25 µM, OCI-C5x cells, without rucaparib) 121% | viability ([11]; at 1.25 µM, OCI-P5x cells, with rucaparib 20 µM, 100% = cells with rucaparib alone) 104% | remaining NAD [7] 10 nM | luciferase signal [8] 56 AU | z-score [9] -0.345 and -0.115 and 0.005
7450: cell count [10]
2.29: SSMD [10]
active: viability ([11]; at 0.00122 µM, OCI-P5x cells, with rucaparib 20 µM, 100% = cells with rucaparib alone) 96% | viability ([11]; at 0.00488 µM, OCI-P5x cells, with rucaparib 20 µM, 100% = cells with rucaparib alone) 93.5% | viability ([11]; at 0.0195 µM, OCI-P5x cells, with rucaparib 20 µM, 100% = cells with rucaparib alone) 94.5% | viability ([11]; at 0.313 µM, OCI-P5x cells, with rucaparib 20 µM, 100% = cells with rucaparib alone) 94.5% | viability ([11]; at 1.25 µM, OCI-P5x cells, without rucaparib) 92.6% | viability ([11]; at 5 µM, OCI-C5x cells, with rucaparib 10 µM, 100% = cells with rucaparib alone) 67.5% | viability ([11]; at 5 µM, OCI-C5x cells, without rucaparib) 39.4% | viability ([11]; at 5 µM, OCI-P5x cells, with rucaparib 20 µM, 100% = cells with rucaparib alone) 49.6% | viability ([11]; at 5 µM, OCI-P5x cells, without rucaparib) 23.6%

Oc1ccc(C2CNCCc3c2cc(O)c(O)c3Cl)cc1 (configuration not stated)
-0.363 and -0.533: z-score [6, 13]
inactive: outcome [1] | outcome [2] | outcome [3] | outcome [4] | outcome [5] | z-score [6, 12] 0.526 and 0.283 | remaining NAD [7] 10 nM

CCN1CCCC1CNC(=O)c1cc(S(=O)(=O)CC)c(N)cc1OC (configuration not stated)
inactive: outcome [1] | outcome [2] | outcome [3] | outcome [4] | outcome [5] | z-score [6, 12] -0.415 and 0.449 | remaining NAD [7] 10 nM | z-score [9] 0.105 and 0.58 and -0.055
0.177 and 0.21: z-score [6, 13]

Clc1ccc2nsnc2c1NC1=NCCN1
0.606 and 0.144 and -1.3: z-score [6, 13]
inactive: outcome [1] | outcome [2] | outcome [3] | outcome [4] | outcome [5] | z-score [6, 12] -0.43 and 0.0544 and -0.148

NC[C@H](O)c1ccc(O)c(O)c1
-0.266 and 0.00809 and -1.27: z-score [6, 13]
inactive: outcome [1] | outcome [2] | outcome [3] | outcome [4] | outcome [5] | z-score [6, 12] -0.303 and 0.0574 and -0.946 | remaining NAD [7] 10 nM | luciferase signal [8] 60 AU | z-score [9] -1.45 and -1.61 and -1.02

COC(=O)[C@@H]1[C@H]2C[C@H]3c4[nH]c5ccccc5c4CCN3C[C@@H]2CC[C@@H]1O
inactive: outcome [1] | outcome [2] | outcome [3] | outcome [4] | outcome [5] | z-score [6, 12] 0.194 and -0.872 | remaining NAD [7] 10 nM | luciferase signal [8] 44 AU | z-score [9] 0.525 and 0.82
0.2 and -0.116: z-score [6, 13]
